From PubChem BioAssay (NCATS) come the findings set out here.

Test [1] can be described thus: Validation of Assay for Modulators of Lamin A Splicing (AID 1459; active = well fitted curve in the direction sought with a large enough effect in the signal ratio; the % refers to the signal ratio;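 also: cells exposed to compound for two days before reading; 0% is about no effect; ratio rise marks activators and ratio drop marks inhibitors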). The method, boiled down:
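HeLa S3 lamin A-EGFP/DsRed2 stable clone, 600 cells/well, Opti-MEM 2% FBS; compounds by pin tool; 48 hrs, 37 °C/5% CO2; Acumen 488 nm scan, objects 10-100 um; GFP/RFP intensity ratio.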

The nature of test [2]: qHTS Assay for Lipid Storage Modulators (AID 1519; calls by dose curve; as to activity change, negative = inhibition: % is scaled to controls: 0 for no effect and ±100 for the full control effect). As to conditions: Drosophila S3 cells, BODIPY lipid droplet/cell ratio, laser cytometry, cells loaded with oleic acid; for activity change, negative = inhibition: at 57.5 µM (top of the series). Put shortly: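 Cells seeded at 5,000 per well were treated with compounds over a concentration series and loaded with oleic acid (400 uM, as added). Lipid droplet fluorescence (488 nm excitation, 500-530 nm channel) was read by laser-scanning cytometry and normalized to 20 uM Triacsin C.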

Test [3] can be described thus: Counterscreen for APE1 Inhibitors: Fluorescent Dye Displacement Validation Assay (AID 1707). Also: potency is read from the fitted curve at half-maximal effect.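 As to activity change, negative = inhibition: plate controls were ThO with dsDNA and no compound for no effect and ThO without dsDNA for full effect.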 The method, boiled down:
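Assay buffer: Tris-HCl pH7.5 with 50mM NaCl, 2 mM MgCl2, 0.01% Tween-20. Dye 250 nM, duplex 50 nM final. Readout: decrease in ThO endpoint fluorescence, 480 nm excitation, 540 nm emission.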

In test [4] the target is Endonuclease 4 (Escherichia coli (strain K12)) (UniProt P0A6C1). Description: Counterscreen for APE1 Inhibitors: qHTS Validation Assay for Inhibitors of Endonuclease IV (AID 1708). Also: % is scaled to controls: 0 for no effect and ±100 for the full control effect. Put shortly:
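Concentration-response counterscreen run identically to the APE1 assay: 15 min room-temperature preincubation of 2 nM enzyme with compound, reaction started with 50 nM quenched abasic DNA, progress taken from kinetic fluorescence.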

A short description of test [5]: qHTS for differential inhibitors of proliferation of Plasmodium falciparum line 7G8 (AID 1815).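 Also: parasite growth measured after three days of incubation.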 Also: potency is read from the fitted curve at half-maximal effect.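 As to activity change, negative = inhibition: plate controls were vehicle wells for no effect and reference inhibitor wells for full effect.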
Test [6] is described as follows: qHTS for differential inhibitors of proliferation of Plasmodium falciparum line W2 (AID 1883).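 Also: potency is read from the fitted curve at half-maximal effect; parasites grown with compound for 72 h before lysis and staining.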 As to conditions: Potency: Plasmodium falciparum W2 proliferation inhibition.
For test [7], the target named is Ferritin light chain (Equus caballus) (UniProt P02791). The test is described as follows: qHTS Validation Assay for Identification of Novel General Anesthetics (AID 2323). Also: % is scaled to controls: 0 for no effect and ±100 for the full control effect. The method, boiled down:
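Fluorescence at 535 nm (excitation 380 nm) reported loss of 1-AMA binding to horse-spleen apoferritin (10 uM) in PBS with 50% saturated 1-aminoanthracene, after 10 min room-temperature incubation with compound; values from Hill fits of normalized response.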

The target of test [8] is ATP-dependent DNA helicase Q1 (Homo sapiens) (UniProt P46063). Description: qHTS Validation Assay for Inhibitors of RecQ-Like Dna Helicase 1 (RECQ1) (AID 2353).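 Also: plate controls were DMSO vehicle for no effect and enzyme-free control for full effect.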 The method, boiled down: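 50 nM RECQ1T1 preincubated 15 min with compound in Tris pH 8.0 buffer with MgCl2, DTT, Tween-20 and 2.5 ug/ml poly(dI-dC); started with 200 nM TAMRA/BHQ-2 forked duplex and 2 mM ATP. Unwinding read as fluorescence (525/598 nm), two reads 2 h apart.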
Chain of ATP-dependent DNA helicase Q1 (Homo sapiens) (P46063 whole entry, looked up): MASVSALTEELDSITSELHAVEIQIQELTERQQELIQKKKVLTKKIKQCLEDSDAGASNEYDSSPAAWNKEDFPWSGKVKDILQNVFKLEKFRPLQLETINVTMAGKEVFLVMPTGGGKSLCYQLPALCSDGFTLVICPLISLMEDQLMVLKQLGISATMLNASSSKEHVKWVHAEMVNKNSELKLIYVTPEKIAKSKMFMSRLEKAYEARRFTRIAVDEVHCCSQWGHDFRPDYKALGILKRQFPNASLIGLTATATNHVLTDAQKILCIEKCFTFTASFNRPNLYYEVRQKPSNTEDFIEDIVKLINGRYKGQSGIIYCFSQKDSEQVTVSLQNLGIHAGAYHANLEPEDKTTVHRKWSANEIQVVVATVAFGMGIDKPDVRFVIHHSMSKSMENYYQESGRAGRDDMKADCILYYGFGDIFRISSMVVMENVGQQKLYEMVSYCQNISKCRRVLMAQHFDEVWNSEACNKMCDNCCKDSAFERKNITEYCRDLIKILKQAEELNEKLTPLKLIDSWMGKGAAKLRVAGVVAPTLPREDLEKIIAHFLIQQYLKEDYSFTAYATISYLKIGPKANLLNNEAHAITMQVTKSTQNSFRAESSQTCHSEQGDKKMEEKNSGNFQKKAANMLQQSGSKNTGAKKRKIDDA

The target in test [9] is RecQ-like DNA helicase BLM (Homo sapiens) (UniProt P54132). Description: qHTS Validation Assay for Inhibitors of Bloom's syndrome helicase (BLM) (AID 2364).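 Also: plate controls were DMSO vehicle for no effect and enzyme-free control for full effect.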 Put shortly: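 BLM 50 nM in 25 mM Tris-HCl pH 8.0, 5 mM NaCl, 2 mM MgCl2, 1 mM DTT, 0.01% Tween-20, 2.5 ug/ml poly(dI-dC); 15 min cpd preinc, RT. Start: 200 nM forked DNA + 2 mM ATP (final). TAMRA read, 2 reads 2 h apart.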
Chain of RecQ-like DNA helicase BLM (Homo sapiens) (P54132 whole entry, looked up): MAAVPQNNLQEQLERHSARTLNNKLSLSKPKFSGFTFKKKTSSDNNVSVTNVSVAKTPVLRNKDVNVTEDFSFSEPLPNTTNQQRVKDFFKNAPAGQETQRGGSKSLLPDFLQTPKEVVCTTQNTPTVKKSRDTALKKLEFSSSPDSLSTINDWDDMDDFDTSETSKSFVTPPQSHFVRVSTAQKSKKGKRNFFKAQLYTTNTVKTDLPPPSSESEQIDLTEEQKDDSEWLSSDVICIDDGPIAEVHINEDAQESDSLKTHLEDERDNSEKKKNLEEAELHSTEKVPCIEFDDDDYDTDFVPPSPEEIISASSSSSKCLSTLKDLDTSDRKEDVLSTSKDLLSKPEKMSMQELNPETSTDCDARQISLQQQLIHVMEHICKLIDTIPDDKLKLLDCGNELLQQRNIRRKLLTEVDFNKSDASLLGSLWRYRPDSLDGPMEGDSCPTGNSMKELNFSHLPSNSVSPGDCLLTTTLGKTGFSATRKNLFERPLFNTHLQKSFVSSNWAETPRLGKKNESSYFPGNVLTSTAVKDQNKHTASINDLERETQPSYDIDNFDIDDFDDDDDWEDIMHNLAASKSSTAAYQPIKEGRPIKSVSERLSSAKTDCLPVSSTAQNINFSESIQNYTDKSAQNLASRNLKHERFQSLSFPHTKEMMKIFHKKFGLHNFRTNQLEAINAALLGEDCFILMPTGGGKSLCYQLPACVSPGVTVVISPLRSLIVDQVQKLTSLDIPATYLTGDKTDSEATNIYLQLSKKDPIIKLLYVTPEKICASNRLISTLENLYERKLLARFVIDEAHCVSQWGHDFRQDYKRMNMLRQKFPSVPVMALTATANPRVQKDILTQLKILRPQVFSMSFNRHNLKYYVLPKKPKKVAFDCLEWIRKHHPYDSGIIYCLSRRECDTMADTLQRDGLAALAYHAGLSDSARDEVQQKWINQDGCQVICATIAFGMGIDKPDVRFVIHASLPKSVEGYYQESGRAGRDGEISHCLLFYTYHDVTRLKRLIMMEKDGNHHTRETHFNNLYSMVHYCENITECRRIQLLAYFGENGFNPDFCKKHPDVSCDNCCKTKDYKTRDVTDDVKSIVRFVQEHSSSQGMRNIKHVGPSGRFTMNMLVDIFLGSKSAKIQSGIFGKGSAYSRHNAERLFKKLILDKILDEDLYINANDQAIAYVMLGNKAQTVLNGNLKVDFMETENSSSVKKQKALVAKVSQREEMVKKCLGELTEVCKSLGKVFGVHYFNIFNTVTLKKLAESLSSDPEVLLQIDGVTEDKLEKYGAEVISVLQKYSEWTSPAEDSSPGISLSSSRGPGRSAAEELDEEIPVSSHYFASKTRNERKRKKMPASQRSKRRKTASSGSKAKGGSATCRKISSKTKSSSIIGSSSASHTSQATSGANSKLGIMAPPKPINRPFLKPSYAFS

Test [10] has as its target DNA repair nuclease/redox regulator APEX1 (Homo sapiens) (UniProt P27695). Description: qHTS Validation Assay for Inhibitors of the Human Apurinic/apyrimidinic Endonuclease 1 (APE1) (AID 1705; also: potency is read from the fitted curve at half-maximal effect;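 as to activity change, negative = inhibition: TAMRA fluorescence gain over two minutes as APE1 cuts a quenched THF abasic duplex; % is scaled to controls: 0 for no effect and ±100 for the full control effect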). The method, boiled down:
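qHTS, 1536-well. APE1 + cpd 15 min RT → 50 nM TAMRA/BHQ-2 THF-abasic dsDNA substrate → kinetic fluorescence, 3 reads/60 s; delta(read3−read1) = reaction progress. No-enzyme buffer = negative control.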

Test [11] is described as follows: qHTS for differential inhibitors of proliferation of Plasmodium falciparum line Dd2 (AID 1882). Also: nearly all actives have a fitted effect of over 65% in size. Also: potency is read from the fitted curve at half-maximal effect.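 As to activity change, negative = inhibition: plate controls were DMSO vehicle for no effect and 0.29 µM artemisinin for full effect.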 As to conditions: Potency: Plasmodium falciparum Dd2 proliferation inhibition. Put shortly:
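Dd2-infected erythrocytes (0.3% parasitemia, 2.5% hematocrit final) incubated with compound 72 h at 37 C, 5% CO2; lysed with saponin/Triton buffer containing SYBR Green I, incubated overnight in the dark, then read by fluorescence (485/535 nm). Normalized to 0.29 uM artemisinin and DMSO.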

Test [12] can be described thus: qHTS for differential inhibitors of proliferation of Plasmodium falciparum line HB3 (AID 1886).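 Also: parasites grown with compound for 72 h before SYBR Green readout.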 Also: potency is read from the fitted curve at half-maximal effect.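 As to activity change, negative = inhibition: plate controls were vehicle for no effect and reference inhibitor for full effect.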 As to conditions: Potency: Plasmodium falciparum HB3 proliferation inhibition.
Test [13] has as its target alpha-glucosidase (Oryza sativa, rice) (UniProt Q653V4). Description: Counterscreen for Glucocerebrosidase Inhibitors: qHTS Assay for Rice alpha-Glucosidase at pH 5.0 (AID 997).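 Also: 0% = full activity with enzyme and -100% = basal without enzyme.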 Put shortly:
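Rice alpha-glucosidase (4 nM final) with 400 uM 4-methylumbelliferyl-alpha-D-glucopyranoside in citrate buffer pH 5.0, 20 min at room temperature, stopped at pH 10; fluorescence 365/440 nm, compounds 0.7 nM–77 uM, AC50 from Hill fits.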

Test [14] in a line: qHTS for differential inhibitors of proliferation of Plasmodium falciparum line GB4 (AID 1816).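 Also: parasite growth measured after 72 h incubation.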 Also: potency is read from the fitted curve at half-maximal effect.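 As to activity change, negative = inhibition: 0% = vehicle DMSO and -100% = reference inhibitor.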 Particulars: Potency: Plasmodium falciparum GB4 proliferation inhibition.
Test [15] can be described thus: qHTS for differential inhibitors of proliferation of Plasmodium falciparum line 3D7 (AID 1876). Also: potency is read from the fitted curve at half-maximal effect.
Test [16] in a line: qHTS for differential inhibitors of proliferation of Plasmodium falciparum line D10 (AID 1877).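 Also: parasites grown with compound for 72 h before DNA staining.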 Also: potency is read from the fitted curve at half-maximal effect.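 As to activity change, negative = inhibition: plate controls were vehicle wells for no effect and reference inhibitor wells for full effect.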
A short description of test [17]: qHTS Assay for Modulators of Human Peripheral Myelin Protein 22 (PMP22) Expression/Activity (AID 1967; active = well fitted curve in the direction sought with a large enough effect in the signal ratio; the % refers to the signal ratio;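 also: 0% = untreated cells and 100% end not stated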). The method, boiled down:
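Luminescence ratio of Pmp22 promoter-driven green luciferase to EF-alpha-driven red luciferase, in engineered mouse MSC80 Schwann cells, served as read-out. Compounds were incubated 24h; untreated cells defined 0% Activity; curves were classified by r2, magnitude and activity.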

[18] abbreviates: measured here: cell count channel max response.
Setting [19] is: measured here: lipid channel max response.

Each structure is given as a SMILES string. Several values for one entry are separate records, joined by “and”; a condition that tells them apart may be missing. Equal values may be shown once. Records with an inconclusive call do not appear. Activity calls are given as the source filed them. Unless noted, calls follow the shape of the dose curve; as a rule, active = well fitted curve in the direction sought with a large enough effect; inconclusive = small, poorly fitted or top-dose-only effect, or another doubt; inactive = no such curve, though single readings can be large; an effect the other way counts as inactive or inconclusive.

Chain of Ferritin light chain (Equus caballus) (P02791 2-175 limits assumed): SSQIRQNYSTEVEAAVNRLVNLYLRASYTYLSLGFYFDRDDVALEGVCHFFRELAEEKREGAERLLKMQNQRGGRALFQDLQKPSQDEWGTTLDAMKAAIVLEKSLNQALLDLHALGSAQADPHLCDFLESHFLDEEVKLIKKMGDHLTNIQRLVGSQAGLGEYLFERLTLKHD
Chain of DNA repair nuclease/redox regulator APEX1 (Homo sapiens) (P27695 whole entry, looked up): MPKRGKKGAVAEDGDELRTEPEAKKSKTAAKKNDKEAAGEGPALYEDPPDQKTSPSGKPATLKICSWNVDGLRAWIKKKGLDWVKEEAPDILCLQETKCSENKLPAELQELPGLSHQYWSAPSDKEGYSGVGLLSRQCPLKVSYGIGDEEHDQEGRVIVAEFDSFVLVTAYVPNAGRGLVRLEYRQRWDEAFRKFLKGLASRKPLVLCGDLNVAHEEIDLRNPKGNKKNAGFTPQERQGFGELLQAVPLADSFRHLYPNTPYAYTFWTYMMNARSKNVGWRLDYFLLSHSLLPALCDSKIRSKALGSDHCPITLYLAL

In the case of `COc1cccc(OC)c1OCCNCC1COc2ccccc2O1` (configuration not stated), the compound was called inactive in test [1]. Moreover, the activity change, negative = inhibition in test [2] is 3.94% (inactive) and -4.43% (inactive). Also, the max response was 10.2% and -61.3% in test [2] (setting [18]); 14.3% and -62.3% in [2] (setting [19]). Moreover, the Potency entry in test [3], in test [4], in test [7], in test [8] and in [9] was “inactive” each time. For the same compound, the Potency in [5] was 7.94 µM (active); in [6], 3.98 µM (active).

For the compound `Ic1ccc(N2CCN(Cc3c[nH]c4ncccc34)CC2)cc1`, the compound was called inactive in test [1]. For the same compound, the activity change, negative = inhibition in test [2] is 0.316% (inactive). The max response in test [2] (setting [18]) was -23.2%; in [2] (setting [19]), -22.2%. Further, the Potency entry in test [10], in [3], in test [4], in test [11], in [7] and in test [8] was “inactive” throughout. The Potency is 2.51 µM (active) in test [6] and 11.2 µM (active) in [12].

`C[N+](C)(CCCCCC[N+](C)(C)CCCN1C(=O)c2cccc3cccc(c23)C1=O)CCCN1C(=O)c2cccc3cccc(c23)C1=O`: the compound was classed as inactive in [13], in test [1] and in [17]. Moreover, the Potency was 3.55 µM (active) in test [10]; 5.62 µM (active) in test [3]; 0.794 µM (active) in test [5]; 0.316 µM (active) in test [14]; 0.0631 µM (active) in test [15]; 0.631 µM (active) in test [16]. Also, the Potency is 2.24 µM (active) in test [11], 0.631 µM (active) in [6] and 0.562 µM (active) in [12]. For the same compound, the Potency result in test [4], in test [8] and in test [9] was “inactive” in each case.

For `O=C(Nc1ccccc1)c1cc([N+](=O)[O-])ccc1Cl`, in [1], the result was inactive. Besides, the Potency result in test [10], in [3], in [4], in test [11], in test [8] and in [9] was “inactive” each time. Besides, the Potency in [5] is 8.91 µM (active); in [14], 11.2 µM (active); in [15] it was 11.2 µM (active); in [16], 11.2 µM (active); in [6], 12.6 µM (active); in test [12] it was 10 µM (active).

For the compound `NCCCCCCCCCCN`, the compound was called inactive in test [1] and in test [17]. The activity change, negative = inhibition in test [2] is -1.41% (inactive). Besides, the max response in [2] (setting [18]) stood at 42.1%; in test [2] (setting [19]), 42.6%. Also, the Potency entry in test [3], in test [5], in [14], in test [15], in test [16] and in [11] was “inactive” throughout. Also, the Potency entry in test [12], in test [7], in test [8] and in [9] was “inactive” each time.

With `O=c1[nH]c2cc([N+](=O)[O-])c([N+](=O)[O-])cc2[nH]c1=O`, the call in [1] and in [17] was inactive. Besides, in [2], the activity change, negative = inhibition is 3.97% (inactive). The max response in test [2] (setting [18]) was -1.11%; in test [2] (setting [19]) it was 2.64%. Also, the Potency entry in [10], in test [3], in test [4], in [5], in test [14] and in test [15] was “inactive” in each case. Also, the Potency result in test [16], in [11], in test [12], in [7] and in [8] was “inactive” throughout.

In the case of `CN1C2CCC1CC(OC(=O)C(O)c1ccccc1)C2` (configuration not stated), the compound was classed as inactive in [1] and in test [17]. For the same compound, the activity change, negative = inhibition in test [2] was 9.19% (inactive). For the same compound, the figures for the max response in test [2] (setting [18]) and in test [2] (setting [19]) were 16.5% and 28.9%, respectively. The Potency result in test [3], in [4], in [5], in [14], in [15] and in test [16] was “inactive” in each case. Besides, the Potency result in test [11], in test [12], in test [7] and in test [8] was “inactive” each time.

On to `O=C(O)c1cc([N+](=O)[O-])ccc1NCCCc1ccccc1`, for which, in test [1], the compound was classed as inactive. Further, the activity change, negative = inhibition in [2] is 0.312% (inactive). The max response is -11.5% in test [2] (setting [18]) and -12.2% in test [2] (setting [19]). Besides, the Potency entry in test [10], in test [3], in test [14], in test [15], in [11] and in test [8] was “inactive” in each case.
